Test results from PubChem BioAssay (NCI).
The panel holds about 83,000 compounds, 20% with a hit somewhere; the sample as a whole holds those more often.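 The test compound was applied at a single concentration to cells in 96-well plates for 48 hours, and percent growth was recorded.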 Unmarked numbers belong to inactive results. Calls of active or inactive are those of the source. The calls were made as follows: active = growth percent below 10; inactive = the rest.

What follows are compounds tested on CAKI-1 renal (assay: NCI-60 one-dose screen, 48 h (100 = growth as untreated, 0 = no growth, -100 = all killed)). Conditions: 10 µM unless noted.
`N#Cc1c(-c2ccc(Br)cc2)nc2c(N=Nc3ccc(S(N)(=O)=O)cc3)c(N)nn2c1N` showed a growth of 52.5%.
For `CCN(CC)CCN1C(=O)c2c(c3c4ccccc4[nH]c3c3ccc4ccccc4c23)C1=O`, the growth was 50.7%.
For `O=C(/C=C/c1ccccc1)N(C1CCCCC1)C1CCCCC1`, the growth was 66.8%.
Compound `CC1(C)CC[C@]2(CO)CC[C@]3(C)[C@](O)([C@H](O)C[C@@H]4[C@@]5(C)CCCNC(C)(C)[C@@H]5CC[C@]43C)[C@@H]2C1` has a growth of 97.5%.
Work on `Nc1nc(N(Cc2ccccc2)c2ccccc2)c2cn[nH]c2n1` yielded a growth of 31.9%.
`CN1CC(c2ccc(Br)cc2)C(C(=O)c2ccc(Br)cc2)C12C(=O)Nc1ccccc12` (configuration not stated) showed a growth of 46.9%.
Work on `Nc1nc(C(=O)N/N=C/c2ccc(F)cc2)nn1-c1ccc(S(N)(=O)=O)cc1` yielded a growth of 90.4%.
For `COc1ccc(-c2nc(SCC(=O)Nc3nc4ccc(C)cc4s3)[nH]c(=O)c2C#N)cc1OC`, the growth was 74.7%.
With `CNC(=O)NCC1OC(n2cnc3c(NC(=O)Nc4ccccc4)ncnc32)C2OC(=O)CC12` (configuration not stated) the growth was 100%.
`COc1ccc(NC(=O)c2ccc(Nc3ncnc4c3cnn4-c3cccc(F)c3)cc2)cc1` gave a growth of 90.8%.
`CC(C)NS(=O)(=O)/N=C1\NC(=O)NC1=C(Cl)Cl` was tested, and the growth was 91.6%.
`Cc1ccc2cnc(N)c(C#Cc3cc(C(=O)Nc4ccc(CN5CCN(C)CC5)c(C(F)(F)F)c4)cnc3C)c2c1` was tested, and the growth was -35.7% (active).
In the case of `Cc1nn(-c2ccc([N+](=O)[O-])cc2)c2ncnc(N/N=C/c3ccccc3O)c12`, the growth is reported as 3.95% (active).
Compound `CC(C)(C)OC(=O)CN1CCc2c(sc3ncnc(N4CCN(c5ccc(F)cc5)CC4)c23)C1` has a growth of 80.6%.
With `COC(=O)[C@@]1(C)CC[C@]2(C)CC[C@]3(C)C4=CC=C5C(=CC(=O)C(O)=C5C)[C@]4(C)[C@@H](O)C[C@@]3(C)[C@@H]2C1` the growth was 9.58% (active).
Work on `Cc1cc(Cl)nc(N2CCN(CCNc3ccnc4cc(Cl)ccc34)CC2)n1` yielded a growth of 44.6%.
With `Cc1ccc(C)c2c1sc1nc(N3CCOCC3)c(C#N)c(=O)n12` the growth was 105%.
Work on `COc1ccc2c(c1)CC[C@@H]1[C@@H]2CC[C@]2(C)c3c(cc(C#N)c4c3sc3ccccc34)C[C@@H]12` yielded a growth of 103%.
`C=C1C(=O)O[C@H]2[C@H]1CC/C(COC(=O)NCc1ccc(Cn3c(=O)sn(-c4ccc(I)cc4)c3=O)cc1)=C\CC[C@@]1(C)O[C@@H]21` was tested, and the growth was 71.5%.
`O=C(O)CC(C(=O)O)/C(=C\c1ccccc1)c1ccccc1` (configuration not stated) gave a growth of 103%.
For `CCN(CC)CCOc1ccc(Nc2ncc3cc(-c4c(Cl)cccc4Cl)c(=O)n(CCOC)c3n2)cc1`, the growth was 2.96% (active).
Compound `O=C(c1ccc(Br)cc1)C(Br)C(c1ccc(Cl)cc1)C(c1ccccc1)[N+](=O)[O-]` (configuration not stated) has a growth of 88.7%.
For `CN1CCOCCN(C)Cc2ccc3ccc(cc3c2)CN(C)CCOCCN(C)Cc2ccc3ccc(cc3c2)C1`, the growth was 77.7%.
Compound `COc1ccc(CN2C(=O)OC(C)(COC(C)=O)C2=O)cc1` (configuration not stated) has a growth of 94.8%.
`CN(C)c1ccc(/C=N\NC(=O)c2ccc3nc(-c4ccc(Cl)cc4)[nH]c3c2)cc1` showed a growth of 84.9%.
`COCCn1cc(-c2csc(-c3c[nH]c4ccc(F)cc34)n2)c2cccnc21` gave a growth of 45.3%.
`C/C(Cc1ccc(Cl)cc1)=C(\c1ccc(OCCN2CCCCCC2)cc1)c1ccc(OC(=O)c2ccccc2)cc1` was tested, and the growth was 52.6%.

Each compound was assayed on A498 renal in the same assay as above. Conditions: 10 µM unless noted.
Work on `COCCn1cc(-c2csc(-c3c[nH]c4ccccc34)n2)c2cccnc21` yielded a growth of 17.7%.
Compound `CCN(CC)c1ccc(-c2cc(-c3cc(OC)c(OC)c(OC)c3)nc(N3CCC(O)CC3)c2C#N)cc1` has a growth of 29%.
`CN1C(=O)/C(=C/c2ccc(C(=O)Nc3ncc(Cc4cccc(C(F)(F)F)c4)s3)cc2)SC1=S` gave a growth of 35.6%.
For `Nc1ncnc2c1N=C(c1ccc(Cl)cc1)CC(c1cccc(Nc3ccnc4cc(Cl)ccc34)c1)N2` (configuration not stated), the growth was 51.1%.
In the case of `COCCn1cc(-c2nc(-c3cc4cccnc4n3C)cs2)c2ccccc21`, the growth is reported as 33.2%.
For `COC(=O)[C@]1(C)CCC[C@]2(C)[C@H]3C[C@@H]4[C@H]5[C@@H]6CC/C(=N\OCC/C(N)=N/O)[C@H]5[C@@]3(CC[C@H]21)CC4(C(C)C)O6`, the growth was 82.4%.
In the case of `Cc1cccc(-c2nc(C(C)C)sc2-c2ccnc(NCCCNS(=O)(=O)c3ccc(Cl)cc3)c2)c1`, the growth is reported as 79%.
`O=C(/C=C/C12c3ccccc3C(c3ccccc31)C1C(=O)NC(=O)C12)c1ccc(Cl)cc1Cl` (configuration not stated) showed a growth of 35.7%.
`CC(C)(C)CC(C)(C)Nc1c(-c2c(O)c3ccccc3oc2=O)nc2sc3ccccc3n12` gave a growth of 69.6%.
For `CN(C)CCC(CCN(C)C)(C(=O)O)c1ccccc1`, the growth was 90.4%.
Compound `Cn1c(=O)[nH]c(=O)c2nc3c(nc21)-c1ccccc1C3=O` has a growth of 95.2%.
In the case of `C=C(c1ccc(C(=O)O)c(F)c1)c1cc2c(cc1C)C(C)(C)CCC2(C)C`, the growth is reported as 95.8%.
In the case of `C=C1C(=O)O[C@H]2[C@H]1CC/C(COC(=O)C(=O)c1c[nH]c3ccc(Cl)cc13)=C\CC[C@@]1(C)O[C@@H]21`, the growth is reported as -87.4% (active).
With `N#Cc1c(-c2ccc(Br)cc2)nc2c(N=Nc3ccc(S(N)(=O)=O)cc3)c(N)nn2c1N` the growth was 65%.
In the case of `CCN(CC)CCN1C(=O)c2c(c3c4ccccc4[nH]c3c3ccc4ccccc4c23)C1=O`, the growth is reported as 35.1%.
For `O=C(/C=C/c1ccccc1)N(C1CCCCC1)C1CCCCC1`, the growth was 93.4%.
For `CC1(C)CC[C@]2(CO)CC[C@]3(C)[C@](O)([C@H](O)C[C@@H]4[C@@]5(C)CCCNC(C)(C)[C@@H]5CC[C@]43C)[C@@H]2C1`, the growth was 83.6%.
`Nc1nc(N(Cc2ccccc2)c2ccccc2)c2cn[nH]c2n1` gave a growth of 69.9%.
With `CN1CC(c2ccc(Br)cc2)C(C(=O)c2ccc(Br)cc2)C12C(=O)Nc1ccccc12` (configuration not stated) the growth was 88.9%.
Work on `Nc1nc(C(=O)N/N=C/c2ccc(F)cc2)nn1-c1ccc(S(N)(=O)=O)cc1` yielded a growth of 100%.
For `COc1ccc(-c2nc(SCC(=O)Nc3nc4ccc(C)cc4s3)[nH]c(=O)c2C#N)cc1OC`, the growth was 102%.
`CNC(=O)NCC1OC(n2cnc3c(NC(=O)Nc4ccccc4)ncnc32)C2OC(=O)CC12` (configuration not stated) was tested, and the growth was 93.7%.
`COc1ccc(NC(=O)c2ccc(Nc3ncnc4c3cnn4-c3cccc(F)c3)cc2)cc1` was tested, and the growth was 57.3%.
Compound `CC(C)NS(=O)(=O)/N=C1\NC(=O)NC1=C(Cl)Cl` has a growth of 116%.
`Cc1ccc2cnc(N)c(C#Cc3cc(C(=O)Nc4ccc(CN5CCN(C)CC5)c(C(F)(F)F)c4)cnc3C)c2c1` was tested, and the growth was -75.9% (active).
`Cc1nn(-c2ccc([N+](=O)[O-])cc2)c2ncnc(N/N=C/c3ccccc3O)c12` showed a growth of 65.6%.
`CC(C)(C)OC(=O)CN1CCc2c(sc3ncnc(N4CCN(c5ccc(F)cc5)CC4)c23)C1` was tested, and the growth was 68.7%.
Compound `COC(=O)[C@@]1(C)CC[C@]2(C)CC[C@]3(C)C4=CC=C5C(=CC(=O)C(O)=C5C)[C@]4(C)[C@@H](O)C[C@@]3(C)[C@@H]2C1` has a growth of 101%.
In the case of `Cc1cc(Cl)nc(N2CCN(CCNc3ccnc4cc(Cl)ccc34)CC2)n1`, the growth is reported as 42.4%.
`Cc1ccc(C)c2c1sc1nc(N3CCOCC3)c(C#N)c(=O)n12` gave a growth of 75.7%.
For `COc1ccc2c(c1)CC[C@@H]1[C@@H]2CC[C@]2(C)c3c(cc(C#N)c4c3sc3ccccc34)C[C@@H]12`, the growth was 109%.
Work on `C=C1C(=O)O[C@H]2[C@H]1CC/C(COC(=O)NCc1ccc(Cn3c(=O)sn(-c4ccc(I)cc4)c3=O)cc1)=C\CC[C@@]1(C)O[C@@H]21` yielded a growth of 87.7%.
`O=C(O)CC(C(=O)O)/C(=C\c1ccccc1)c1ccccc1` (configuration not stated) was tested, and the growth was 93%.
For `CCN(CC)CCOc1ccc(Nc2ncc3cc(-c4c(Cl)cccc4Cl)c(=O)n(CCOC)c3n2)cc1`, the growth was -75.9% (active).
`O=C(c1ccc(Br)cc1)C(Br)C(c1ccc(Cl)cc1)C(c1ccccc1)[N+](=O)[O-]` (configuration not stated) showed a growth of 87.5%.
Compound `CN1CCOCCN(C)Cc2ccc3ccc(cc3c2)CN(C)CCOCCN(C)Cc2ccc3ccc(cc3c2)C1` has a growth of 79.1%.
Work on `COc1ccc(CN2C(=O)OC(C)(COC(C)=O)C2=O)cc1` (configuration not stated) yielded a growth of 103%.
`CN(C)c1ccc(/C=N\NC(=O)c2ccc3nc(-c4ccc(Cl)cc4)[nH]c3c2)cc1` showed a growth of 72.9%.
In the case of `COCCn1cc(-c2csc(-c3c[nH]c4ccc(F)cc34)n2)c2cccnc21`, the growth is reported as 9.07% (active).
In the case of `C/C(Cc1ccc(Cl)cc1)=C(\c1ccc(OCCN2CCCCCC2)cc1)c1ccc(OC(=O)c2ccccc2)cc1`, the growth is reported as 76.1%.
